Drawing on PubChem BioAssay (NCI), this text covers growth for 27 molecules.

Test in all cases: NCI-60 one-dose screen, 48 h (100 = growth as untreated, 0 = no growth, -100 = all killed)
Common to all, as to settings: 10 µM unless noted

The subject of experiment [1] is DU-145 prostate.
Experiment [2] concerns K-562 leukemia.
Experiment [3] relates to MALME-3M melanoma.
Experiment [4] has as its system MDA-MB-231 breast.
The subject of experiment [5] is RXF 393 renal.
Experiment [6] relates to SF-268 CNS.
The subject of experiment [7] is SF-295 CNS.
For experiment [8], the system named is SF-539 CNS.
In experiment [9] the test system is UACC-257 melanoma.
Experiment [10] has as its system M14 melanoma.

Compounds without any hit were thinned out: in the full panel of roughly 83,000, 20% have a hit.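 Single-dose data. Exposure time 48 hours. Values below 10 considered active.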 Values without a mark were called inactive. Calls of active or inactive are those of the source.

In the case of `C=C(C)[C@@H]1CC[C@]2(C(=O)N3CCNCC3)CC[C@]3(C)[C@H](CC[C@@H]4[C@@]5(C)C/C(=C/c6ccncc6)C(=O)C(C)(C)[C@@H]5CC[C@]43C)[C@@H]12`, the growth was 113% in experiment [1]; 97.3% in experiment [2]; 114% in experiment [3]; 116% in experiment [4]; 117% in [5]; 103% in experiment [6]. Also, the growth is 104% in [7], 105% in [8], 104% in [9] and 108% in [10].
Consider `O=C(CCl)N(C1CCCCC1)C1CCCCC1`, for which the growth in [1] was 112%; in experiment [2] it was 104%; in experiment [3], 112%; in [4], 120%; in [5], 107%; in [6] it was 103%. The growth in [7] was 98.3%; in experiment [8], 105%; in [9], 105%; in experiment [10] it was 96.2%.
Turning to `COc1cccc(-c2nc3sccn3c2-c2ccnc(NCCCNS(=O)(=O)c3ccc(C(F)(F)F)cc3)c2)c1`, the growth is 65.4% in [1]; 28.1% in [2]; 86.4% in [3]; 62.1% in experiment [4]; 65.6% in experiment [5]; 45.9% in experiment [6]. In addition, the growth is 44.3% in [7], 55.1% in experiment [8], 61.7% in experiment [9] and 47.7% in experiment [10].
On to `COc1cc2c(cc1O)CCN1C[C@@H](CC(C)C)[C@@H](O)C[C@@H]21`, for which the growth was 111% in [1]; 96% in [2]; 100% in experiment [3]; 103% in experiment [4]; 107% in experiment [5]; 107% in experiment [6]. Moreover, the growth in experiment [7] was 97.4%; in experiment [8], 96.7%; in experiment [9] it was 99.5%; in experiment [10] it was 100%.
As to `CCOC(=O)c1ccc(NC(=O)N2CC(C)OC(C)C2)cc1` (stereo not given), the growth in experiment [1] is 111%; in experiment [2] it was 89.9%; in experiment [3], 101%; in experiment [4] it was 96.5%; in [5], 98.6%; in experiment [6], 106%. Also, the growth was 98.5% in experiment [7], 95.8% in experiment [8], 106% in [9] and 107% in experiment [10].
For `Cn1ncc2c(Sc3ccc(Cl)cc3)ncnc21`, the growth in [1] was 83%; in [2] it was 78.1%; in experiment [3], 69.9%; in experiment [4], 98.6%; in experiment [5], 117%; in experiment [6], 57.8%. Further, the growth is 96.8% in experiment [7], 92.2% in experiment [8], 103% in [9] and 103% in experiment [10].
As to `COc1ccc(CNCCCN2C(=O)c3ccc4c5c(ccc(c35)C2=O)C(=O)N(CCCNCCCCNCCCN)C4=O)c(OC)c1OC`, the growth in experiment [1] was 36.9%; in experiment [2], 6.82% (active); in [3], -72.5% (active); in [4], 28%; in [5], 7.45% (active); in experiment [6], 17%. For the same molecule, the growth was 31.4% in [7], 1.73% (active) in [8], -83.3% (active) in [9] and 5.46% (active) in [10].
For the molecule `COc1ccc(Nc2nn3c(C)cc(C)nc3c2C(=O)Nc2ccc(C)cc2)c(OC)c1`, the growth is 113% in experiment [1]; 108% in [2]; 124% in experiment [3]; 108% in [4]; 107% in experiment [5]; 100% in experiment [6]. The growth in experiment [7] was 107%; in experiment [8], 102%; in experiment [9], 98.6%; in experiment [10] it was 101%.
Regarding `CCN1CCN(CC(=O)N2c3cccc4cccc(c34)N(C(=O)CN3CCN(CC)CC3)C2c2cn(-c3ccccc3)nc2-c2cccc([N+](=O)[O-])c2)CC1`, the growth in experiment [1] was 28.3%; in [2], -52.9% (active); in experiment [3], -91.3% (active); in experiment [4], -66.1% (active); in experiment [5], 3.79% (active); in experiment [6], 16.6%. Also, the growth in experiment [7] was -50.3% (active); in experiment [8], -89.2% (active); in experiment [9], -83.1% (active); in [10] it was -81.6% (active).
For the molecule `COc1cccc(/C=C2\Oc3cc(OCCCN4CCCC4)ccc3C2=O)c1`, the growth in experiment [1] was 94.7%; in experiment [2], -35.5% (active); in experiment [3], 98.9%; in [4], 76.7%; in [5] it was 81%; in experiment [6], 88.3%. Also, the growth was 91.1% in experiment [7], 76.1% in experiment [8], 102% in experiment [9] and 65.9% in experiment [10].
Turning to `O=C1Nc2ccc(Cl)cc2C12Nc1cc(Cl)ccc1S2` (stereo not given), the growth in [1] was 96.5%; in experiment [2], 39.2%; in [3], 74.2%; in [4], 83.2%; in [5], -8.23% (active); in [6] it was 88.3%. The growth in experiment [7] is 106%; in experiment [8], 87.9%; in [9] it was 129%; in experiment [10] it was 93.9%.
Turning to `O=C(C1=Cc2cc3ccccc3n2Cc2cnnn21)c1ccccc1`, the growth in [1] was 85.6%; in experiment [2], 21.4%; in experiment [3], 76.9%; in experiment [4], 54.3%; in [5], 54.6%; in experiment [6], 58.8%. Besides, the growth in experiment [7] is 56.3%; in experiment [8], 57.8%; in experiment [9], 74.6%; in experiment [10], 22.2%.
With `CCCCN(CCCC)C(=O)CC`, the growth in experiment [1] is 112%; in experiment [2], 101%; in experiment [3], 124%; in experiment [4] it was 114%; in [5], 128%; in experiment [6] it was 105%. Moreover, the growth in experiment [7] is 109%; in experiment [8], 112%; in experiment [9], 129%; in experiment [10], 111%.
Take `CN1CCN(Cc2ccc(NC(=O)c3nc4ccc5[nH]ncc5c4c4c3CCC4)cc2C(F)(F)F)CC1`: the growth is -90.1% (active) in [1]; -46.6% (active) in experiment [2]; -55% (active) in [3]; -84.3% (active) in [4]; 67.9% in experiment [5]; 98.2% in [6]. The growth in experiment [7] is 99.8%; in [8], -96% (active); in experiment [9], -64.5% (active); in experiment [10] it was -84.5% (active).
Take `C=C[C@@H]1C[C@@H]2Cc3c(C)cc(C)cc3N1O2`: the growth in [1] is 108%; in experiment [2], 89.8%; in experiment [3], 77%; in experiment [4], 113%; in experiment [5], 98.3%; in [6], 93%. Moreover, the growth in experiment [7] was 92.1%; in experiment [8], 96.6%; in [9] it was 101%; in [10], 104%.
For `COc1ccc(NC(=O)c2c(Nc3ccc(OC)cc3OC)n[nH]c2N)c(OC)c1`, the growth in experiment [1] is 108%; in experiment [2], 95.6%; in experiment [3], 107%; in experiment [4], 72.7%; in experiment [5], 81.1%; in experiment [6] it was 102%. The growth in [7] is 92.1%; in experiment [8], 116%; in experiment [9], 114%; in experiment [10], 89.6%.
For the molecule `Cc1cc(N/N=C/c2nc(-c3ccc(Br)cc3)oc2C)c2cc(Br)ccc2n1`, the growth in experiment [1] was 34.6%; in experiment [2], -29.2% (active); in [3], 17.4%; in experiment [4], 55.9%; in experiment [5], 92.8%; in experiment [6], 75.1%. The growth in experiment [7] is 96.7%; in [8], 89%; in experiment [9], 95.8%; in experiment [10] it was 57.5%.
On to `COc1cc([N+](=O)[O-])c2ncccc2c1O`, for which the growth in [1] is 8.92% (active); in [2], 130%; in experiment [3], -25.9% (active); in experiment [4], 98.6%; in experiment [5], 93.3%; in [6], 88.2%. In addition, the growth in [7] is 3.61% (active); in experiment [8], 24.3%; in experiment [9], 48%; in [10], -23.9% (active).
Turning to `Oc1ccccc1/C=N/NC(=S)NC1CC2C=CC1C2` (stereo not given), the growth was 88.7% in experiment [1]; 33.3% in [2]; 102% in [3]; 84.2% in experiment [4]; 68.3% in experiment [5]; 67.8% in [6]. Besides, the growth in experiment [7] is 85%; in experiment [8], 93.8%; in experiment [9], 76.8%; in experiment [10], 47.7%.
With `COc1ccc(NC(=O)c2cc(OC)c(OC)c(OC)c2)cc1O`, the growth is 36.6% in experiment [1]; 27.7% in experiment [2]; 46.5% in experiment [3]; 58.5% in experiment [4]; 46.4% in [5]; 44.1% in experiment [6]. Also, the growth is 35.5% in experiment [7], 21.5% in experiment [8], 58.2% in experiment [9] and 36% in experiment [10].
As for `C=C[C@@H]1C[C@H](O)Cc2cc(F)ccc2N1`, the growth in experiment [1] is 102%; in experiment [2], 102%; in experiment [3], 91.7%; in experiment [4] it was 96.1%; in experiment [5] it was 106%; in experiment [6], 94%. The growth in experiment [7] was 101%; in experiment [8] it was 108%; in [9], 96.1%; in [10] it was 97%.
With `COc1ccc(Nc2nn3c(-c4ccccc4)cc(-c4ccccc4)nc3c2C(N)=O)c(OC)c1`, the growth in experiment [1] is 38.2%; in experiment [2] it was 58.1%; in experiment [3] it was 44.7%; in experiment [4], 29.3%; in [5], 84.7%; in experiment [6] it was 53.4%. For the same molecule, the growth in [7] was 37.5%; in experiment [8] it was 13.4%; in [9] it was 62.4%; in experiment [10] it was 51.3%.
Turning to `O=S(=O)(CC(O)(c1ccccc1)c1ccccc1)CC(O)(c1ccccc1)c1ccccc1`, the growth in [1] is 74.6%; in experiment [2], 75.8%; in experiment [3], 61.8%; in experiment [4], 71.2%; in experiment [5] it was 93.4%; in [6] it was 85.3%. The growth in [7] is 74.8%; in [8] it was 2.42% (active); in experiment [9], 102%; in [10] it was 95.2%.
Turning to `Brc1cccc(-c2cc(-c3ccc4nccnc4c3)[nH]n2)c1`, the growth in experiment [1] is 17.7% [25 µM]; in experiment [2], 11.9% [25 µM]; in experiment [3] it was 59.2% [25 µM]; in experiment [4] it was 28.3% [25 µM]; in experiment [5], -12.8% [25 µM] (active); in [6], 41.1% [25 µM]. For the same molecule, the growth in experiment [7] was 7.1% [25 µM] (active); in [8] it was -35.2% [25 µM] (active); in experiment [9], 91.2% [25 µM]; in experiment [10], 23.5% [25 µM].
As to `C=C1CC2(OC1=O)C(=O)N(CCCN1C(=O)C3(CC(=C)C(=O)O3)c3ccccc31)c1ccccc12` (stereo not given), the growth in experiment [1] is 37.4%; in experiment [2] it was 5.21% (active); in [3], -48.5% (active); in experiment [4] it was -29.2% (active); in experiment [5], -61.1% (active); in [6] it was 70.6%. The growth in experiment [7] was 82.1%; in experiment [8], 9.24% (active); in experiment [9], 30.4%; in experiment [10], 19.1%.
Regarding `S=c1[nH]nc(-c2cc3ccc2CCc2ccc(cc2)CC3)n1C1CC1`, the growth in [1] is 108%; in experiment [2], 97.9%; in [3], 97%; in experiment [4], 99.5%; in [5], 105%; in [6] it was 103%. Besides, the growth in experiment [7] was 93.8%; in experiment [8] it was 98%; in [9] it was 105%; in [10], 97.8%.
In the case of `Cc1ccc(S(=O)(=O)NCCNc2cc(-c3cn(C(C)(C)C)nc3-c3cccc(O)c3)ccn2)cc1`, the growth in experiment [1] was 88.9%; in [2], 18.6%; in [3], 61.8%; in experiment [4], 76.6%; in experiment [5] it was 68.2%; in experiment [6] it was 62%. Also, the growth in experiment [7] was 71.6%; in experiment [8], 64.5%; in experiment [9] it was 79.2%; in [10], 86.9%.
